The source of these data is PubChem BioAssay (NCATS).

Structures are written as SMILES. Inconclusive results are not listed. Calls of active or inactive are those of the source. Calls come from the whole dose curve; as a rule, active = well fitted curve in the direction sought with a large enough effect; inconclusive = small, poorly fitted or top-dose-only effect, or another doubt; inactive = no such curve, though single readings can be large or run the other way.

Ferritin light chain (Equus caballus), sequence (P02791 2-175 limits assumed): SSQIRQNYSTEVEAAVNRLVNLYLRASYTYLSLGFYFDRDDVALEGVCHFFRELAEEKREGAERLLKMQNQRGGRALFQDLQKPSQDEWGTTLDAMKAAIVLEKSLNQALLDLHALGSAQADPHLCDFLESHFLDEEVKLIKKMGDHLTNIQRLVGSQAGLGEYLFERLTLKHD

The target in the test is Ferritin light chain (Equus caballus) (UniProt P02791). Nature of the test: qHTS Validation Assay for Identification of Novel General Anesthetics (AID 2323). Conditions: horse apoferritin, anesthetic-site fluorescent probe displacement; series mostly up to 76.9 µM. The text has this:
Source: NIH Chemical Genomics Center [NCGC]
Assay Submitter: Roderic Eckenhoff, University of Pennsylvania
Screening Center PI: Christopher P. Austin, NIH
Probe Development: NIH Chemical Genomics Center [NCGC]
Anesthetic development has remained a largely empirical process. There are growing concerns about the cognitive effects of known general anesthetics and acceleration of the onset of neurodegenerative disease. The compounds' toxicity and multiple specific binding targets in the mammalian brain [4] has made them less attractive as drug leads. In this assay, a GABAergic mimetic model system, apoferritin and a profluorescent 1-aminoanthracene ligand (1-AMA), was used to construct a competitive binding assay for identification of novel general anesthetics. The assay was validated for 1-AMA using other known anesthetics, such as isoflurane (CID:3763) and propofol (CID: 4943), [6].
[1] S.L. Bianchi, T. Tran, C. Liu, S. Lin, Y. Li, J.M. Keller, R.G. Eckenhoff, and M.F. Eckenhoff, Brain and behavior changes in 12-month-old Tg2576 and nontransgenic mice exposed to anesthetics. Neurobiol Aging 29 (2008) 1002-10.
[2] Z. Xie, Y. Dong, U. Maeda, R.D. Moir, W. Xia, D.J. Culley, G. Crosby, and R.E. Tanzi, The inhalation anesthetic isoflurane induces a vicious cycle of apoptosis and amyloid beta-protein accumulation. J Neurosci 27 (2007) 1247-54.
[3] P. Honegger, and J.M. Matthieu, Selective toxicity of the general anesthetic propofol for GABAergic neurons in rat brain cell cultures. J Neurosci Res 45 (1996) 631-6.
[4] M.F. Eckenhoff, K. Chan, and R.G. Eckenhoff, Multiple specific binding targets for inhaled anesthetics in the mammalian brain. J Pharmacol Exp Ther 300 (2002) 172-9.
[5] C.A. Butts, J. Xi, G. Brannigan, A.A. Saad, S.P. Venkatachalan, R.A. Pearce, M.L. Klein, R.G. Eckenhoff, and I.J. Dmochowski, Identification of a fluorescent general anesthetic, 1-aminoanthracene. Proc Natl Acad Sci U S A 106 (2009) 6501-6.
[6] W.A. Lea, J. Xi, A. Jadhav, L. Lu, C.P. Austin, A. Simeonov, and R.G. Eckenhoff, A high-throughput approach for identification of novel general anesthetics. PLoS One 4 (2009) e7150.
Three uL of reagents (free 1-AMA (50% saturated solution of 1-aminoanthracene
in PBS) in columns 3, 4 as negative control and 1-AMA/apoferritin mixture (10 uM horse-spleen apoferritin in 50% saturated 1-aminoanthracene in PBS) in columns 1, 2, 5-48) was dispensed into 1536-well Greiner black assay plates. Compounds (23 nL) were transferred via Kalypsys pintool equipped with 1,536-pin array (10 nL slotted pins, V&P Scientific, San Diego, CA). Titration of the positive control, propofol, were delivered via pin transfer from separate control plates to the 2nd column of each assay plate. The starting concentration of the control, dissolved in DMSO, was at 160 mM, followed by two-fold dilution points in duplicate, for a total of 16 concentrations. The plates were incubated for 10 min at room temperature, and then read on an EnVision HTS multilabel reader (Perkin-Elmer, Waltham, MA) (end point read, 3 min/plate) using Fura2 BFP excitation filter (380 nm, bandwidth 10 nm) and fluorescein emission filter (535 nm, bandwidth 25 nm) set. A LANCE/DELFIA dichroic mirror with a cutoff wavelength at 400 nm was used to maximize signal accuracy and strength. Vehicle-only plates, with DMSO being pin-transferred to the entire column 5-48 compound area, were inserted uniformly at the beginning and the end of each library in order to monitor for and record any shifts in the background. Activity was computed as the normalized fluorescence response relative to free 1-AMA and 1-AMA/apoferritin complex values. Concentration-effect relationships were derived by using curve fitting algorithms developed in-house (http://ncgc.nih.gov/pub/openhts/). A four parameter Hill equation was fitted to the concentration-response data by minimizing the residual error between the modeled and observed responses.
Regarding `CNC[C@H](O)c1cccc(O)c1`, the result was inactive.
Consider `O=c1n(CCCN2CCN(c3cccc(Cl)c3)CC2)nc2ccccn12`, for which the compound was classed as inactive.
In the case of `O=c1[nH]cnc2[nH]ncc12`, the compound was classed as inactive.
As for `NC(=O)c1cnccn1`, the entry is “inactive”; as for `Cc1cnc(NC(=O)C2=C(O)c3ccccc3S(=O)(=O)N2C)s1`, “inactive”.
The result for `NCCc1ccc(O)c(O)c1` reads “inactive”; that for `Cc1[nH]c(=O)c(C#N)cc1-c1ccncc1`, “inactive”.
With `Cc1ccc(N(CC2=NCCN2)c2cccc(O)c2)cc1`, the result was inactive.
For the compound `NCCCC(N)(C(=O)O)C(F)F` (stereo not drawn), the result was inactive.
As for `N[C@@H]1CONC1=O`, the entry is “inactive”.
The result for `CC(=O)Oc1ccccc1C(=O)O` reads “inactive”.
The result for `CCCCNc1cc(C(=O)O)cc(S(N)(=O)=O)c1Oc1ccccc1` reads “inactive”; that for `Nc1nc2ccc(OC(F)(F)F)cc2s1`, “inactive”; that for `NC[C@H](O)c1ccc(O)c(O)c1`, “inactive”.
Turning to `O=NN(CCCl)C(=O)NCCCl`, the outcome was inactive.
Regarding `NNCCc1ccccc1`, the outcome was inactive.
Regarding `CCN(CC)CCCC(C)Nc1ccnc2cc(Cl)ccc12` (stereo not drawn), the compound was classed as inactive.
Turning to `N=c1nc(N2CCCCC2)cc(N)n1O`, the call was inactive.
As for `Cc1oncc1C(=O)Nc1ccc(C(F)(F)F)cc1`, the entry is “inactive”.
The result for `Cc1[nH]c(=O)c(C#N)cc1-c1ccc2nccn2c1` reads “inactive”; that for `Nc1nc2c(ncn2COCCO)c(=O)[nH]1`, “inactive”; that for `Clc1cccc(Cl)c1NC1=NCCN1`, “inactive”.
The result for `CC(C)(C)NCC(O)c1ccc(O)c(CO)c1` (stereo not drawn) reads “inactive”; that for `CCn1cc(C(=O)O)c(=O)c2cc(F)c(N3CCNC(C)C3)c(F)c21` (stereo not drawn), “inactive”.
As for `O=C1CCC(N2C(=O)c3ccccc3C2=O)C(=O)N1` (stereo not drawn), the compound was called inactive.
As for `CCOC(=O)N1CCC(=C2c3ccc(Cl)cc3CCc3cccnc32)CC1`, the entry is “inactive”; as for `CCCC(CCC)C(=O)O`, “inactive”; as for `CN1CCN(CCCN2c3ccccc3Sc3ccc(C(F)(F)F)cc32)CC1`, “inactive”.
As for `Cc1cn[nH]c1`, the outcome was inactive.
As for `O=C1CCc2cc(OCCCCc3nnnn3C3CCCCC3)ccc2N1`, the result was inactive.
The result for `CC(C)C[C@H](NC(=O)[C@@H](O)[C@H](N)Cc1ccccc1)C(=O)O` reads “inactive”.
Take `C1COC(NC(C2CC2)C2CC2)=N1`: the compound was called inactive.
As for `CC(C)NCC(O)COc1ccc(COCCOC(C)C)cc1` (stereo not drawn), the entry is “inactive”; as for `Cn1cnc([N+](=O)[O-])c1Sc1ncnc2nc[nH]c12`, “inactive”; as for `CC(C[N+](C)(C)C)OC(N)=O` (stereo not drawn), “inactive”.
Consider `NS(=O)(=O)c1cc2c(cc1Cl)NC=NS2(=O)=O`, for which the outcome was inactive.
The result for `Cc1ccccc1C(OCCN(C)C)c1ccccc1` (stereo not drawn) reads “inactive”; that for `CCOC(=O)C1=C[C@]2(CC)CCCN3CCc4c(n1c1ccccc41)[C@@H]32`, “inactive”.
